ERb SRC1 inh – ER-beta (human) coactivator binding inhibition. Q92731. TR-FRET ER-beta LBD / SRC1-Cy5 peptide binding; receptor agonist-loaded with 1 µM estradiol. inhibition, % at 25.6 µM. actives 1.3% (n = 86,000). AID 633;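 active = compounds whose percent inhibition of the receptor-coactivator binding signal exceeds about 50% in the single-dose screen, limit read from the data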;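 note: 0% = receptor plus peptide wells without compound and 100% = peptide-only wells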
Smad3 FoxH1 inh – blocks human Smad3 binding to FoxH1 peptide; P84022; TR-FRET Smad3/Dy647-FoxH1 peptide binding, europium anti-His; inhibition, % at 25 µM; actives 0.29% (n = 88,000); AID 630;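 active = compounds that reduce the energy-transfer binding signal between the protein and its labelled peptide by more than half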;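 note: 0% = Smad3 plus labelled peptide maximal FRET and 100% = peptide-only background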
ERa coact pot – ER-alpha (human) coactivator binding potentiation | P03372 | actives 1.3% (n = 86,000) | coactivator binding (% of control), % at 25.6 µM | TR-FRET ERalpha-LBD/SRC-Cy5 coactivator binding, 2 h; 100 = basal binding, no effect; in the data active = activity above about 200%;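 note: binding measured in presence of low estradiol as agonist stimulus; 0% = peptide alone without receptor and 100% = receptor with peptide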
Target sequence (P03372 whole entry, looked up, the tested form may be a part): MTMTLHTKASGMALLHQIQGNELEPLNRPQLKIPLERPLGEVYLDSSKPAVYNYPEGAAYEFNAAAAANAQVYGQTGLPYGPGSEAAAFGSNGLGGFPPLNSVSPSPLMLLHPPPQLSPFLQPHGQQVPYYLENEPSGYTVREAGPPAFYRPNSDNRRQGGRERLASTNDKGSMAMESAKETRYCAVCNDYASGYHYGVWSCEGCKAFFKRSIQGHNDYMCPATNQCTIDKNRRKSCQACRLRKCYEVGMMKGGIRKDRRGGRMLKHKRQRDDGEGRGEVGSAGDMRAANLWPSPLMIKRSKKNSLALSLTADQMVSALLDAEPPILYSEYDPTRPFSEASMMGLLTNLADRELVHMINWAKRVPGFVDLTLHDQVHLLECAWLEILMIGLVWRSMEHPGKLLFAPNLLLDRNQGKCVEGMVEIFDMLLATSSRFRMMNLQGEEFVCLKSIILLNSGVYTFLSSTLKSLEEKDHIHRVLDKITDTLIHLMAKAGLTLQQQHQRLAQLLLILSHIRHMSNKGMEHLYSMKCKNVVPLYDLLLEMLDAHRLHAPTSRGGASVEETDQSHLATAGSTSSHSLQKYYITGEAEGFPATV
ERa coact inh – ER-alpha (human) coactivator binding inhibition | TR-FRET ER-alpha LBD / SRC-1 peptide, estradiol-bound | P03372 | inhibition, % at 25.6 µM | actives 1.7% (n = 86,000); in the data active = inhibition above about 50%;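 note: 0% = receptor plus peptide control and 100% = peptide only without receptor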
Starred values were filed as active, the others as inactive; nt = no result given; ! = not active in a repeat; [ ] = another dose, or the depositor's remark. This is a sample that favours compounds with a hit; in the whole collection about 3.7% have one here.

SMILES	ERb SRC1 inh	Smad3 FoxH1 inh	ERa coact pot	ERa coact inh
O=C(Nc1ccc2c(c1)OCO2)c1cc2ncc(Br)cn2n1	67*[fluorescence artefact?]	9	71	77*[fluorescence artefact?]
CN1C(=O)C(=C2CCCCCC2)SC1=S	-11	5	103	-6
COc1ccc2nc3oc(C(=O)Nc4ccc(OC)c(OC)c4)cc3cc2c1	41	42	108	63*[fluorescence artefact?]
Cc1noc(C)c1CSCC(=O)OCC(=O)Nc1sccc1C#N	54*	11	54	55*[fluorescence artefact?]
O=C1c2ccc(-c3nc4ccccc4o3)cc2C(=O)N1Cc1cccnc1	-15	14	370*	-2
CCCCNc1cc(=O)oc2ccccc12	-2	-8	89	-5
CCC(=O)Nc1cc(OC)c(NC(=O)c2ccccc2)cc1OC	53*[fluorescence artefact?]	-3	59	64*[fluorescence artefact?]
Cc1ccc(N(CC2=NCCN2)c2cccc(O)c2)cc1	70*!	1	94	-4
CCOC(=O)c1sc(NC(=O)CSc2nc(C)cc(C)n2)c(C#N)c1C	3	3	90	2
Cc1cc(C)cc(OC(=O)CCN2C(=O)c3ccccc3C2=O)c1	-3	17	100	1
Cc1cc2c(=O)n(Cc3ccco3)c(SCC(=O)N3CCCc4ccccc43)nc2s1	-1	8	106	7
COc1cc(C2C(C#N)=C(N)Oc3cc(C)oc(=O)c32)cc2c1OCO2 (stereo unspecified)	62*	17	101	70*
COc1ccc(-c2c(C#N)c(SCC(=O)Nc3ccccc3)nc3c2CCCC3)cc1	28	-2	147	14
CCC1CCCCN1C(=O)c1c[nH]c2ccc(S(=O)(=O)N(C)c3ccc(Cl)cc3)cc2c1=O (stereo unspecified)	14	20	26	58*[fluorescence artefact?]
COc1ccc2c(c1)n([O-])c1c([n+]2=O)CCC1	51*	-4	65	20
CCn1cc(C(=O)Nc2cccc(C(=O)OC)c2)c(=O)c2ccc(C)nc21	-3	-14	154	-5
CC1CCC(O)([C@](C)(C(=O)O)c2ccccc2)CC1 (stereo partly specified)	nt	-11	nt	nt
Cc1ccc(NC(=O)COc2ccc(-n3cnnn3)cc2)cc1C	69*	10	52	74*[fluorescence artefact?]
COc1ccc(CNCC(O)COCc2cccs2)cc1 (stereo unspecified)	1	4	86	-1
O=C(Nc1nccs1)c1ccc2nccnc2c1	60*	8	43	40
C[C@@H](CNC(N)=O)NC(N)=O	nt	-19	nt	nt
COc1cc(NC(=O)c2cc3c(=O)n(C)c4ccccc4c3n2C)cc(OC)c1OC	-5	15	330*	-23
O=C(O)[C@H]1CCCC[C@@H]1C(=O)Nc1nc2ccccc2[nH]1	nt	3	nt	nt
CCOC(=O)C(CC)Sc1nnc2c3cc(C)ccc3n(C)c2n1 (stereo unspecified)	-8	0	83	9
CC(C)=CCNc1ncnc2c1c(C#N)cn2[C@H]1O[C@H](CO)[C@@H](O)[C@@H]1O	nt	-8	nt	nt
SMILES	ERb SRC1 inh	Smad3 FoxH1 inh	ERa coact pot	ERa coact inh
O=C(CCC(=O)c1ccc[nH]1)c1ccc(Cl)cc1	32	8	79	40
O=C(O)c1ccc(C(=O)O)c(C(=O)O)c1.[NH-][C@@H]1CCCC[C@H]1[NH-].[Pt]	nt	28	nt	nt
Cc1ccc(C(c2sc3nc(C)nn3c2O)N2CCN(c3ccccc3F)CC2)cc1 (stereo unspecified)	72*[fluorescence artefact?]	2	107	-2
CCOC(=O)CSc1nnc(Cc2cc(=O)[nH]c(=O)[nH]2)n1-c1ccc(Cl)cc1	96*[fluorescence artefact?]	5	119	0
O=C(O)c1cc(-c2ccc(-c3ccccc3)cc2)nc2cc3ccccc3cc12	nt	10	nt	nt
COc1ccc(-c2n[nH]c(C)c2-c2ccc(Cl)cc2)c(O)c1	-4	-4	64	6
Cc1noc(C)c1C(=O)NCc1ccco1	7	-14	97	-12
CCC(C)N1C(=O)CCC1C(=O)O (stereo unspecified)	-5	-1	97	-16
COc1ccc(N2CC(C(=O)O)CC2=O)cc1 (stereo unspecified)	71*	-3	107	-23
O=S(=O)(NCC(O)COCc1ccco1)c1cccs1 (stereo unspecified)	50*	-3	90	53*[fluorescence artefact?]
Cc1ccc(C)c(Cn2c(=O)n(CCC(=O)NCc3ccco3)c(=O)c3sccc32)c1	-4	-17	205*	20
N/C(CC/C(N)=N\O)=N\O	nt	-12	nt	nt
Nc1c(S(=O)(=O)c2cccs2)c2nc3ccccc3nc2n1Cc1ccccc1	4	-8	206*	25
Cc1ccn(C(=O)c2cc3c(C)nn(-c4ccccc4)c3s2)n1	14	-6	135	15
CCOC(=O)N1CCC(NC(=O)c2cccn3c(=O)c4cc(Br)ccc4nc23)CC1	42	0	288*[fluorescence artefact?]	60*[fluorescence artefact?]
OCCNc1nc(SCc2ccccc2)nc2sc3c(c12)CCC3	6	4	87	4
COc1ccc(NC(=O)c2ccc3c(=O)n(Cc4ccco4)c(=S)[nH]c3c2)c(OC)c1	13	0	110	73*[fluorescence artefact?]
CC1(C)Cc2c(ccc3ccccc23)/C(=C/C(=O)N2CCCCC2)N1	1	-4	134	1
Cc1cc(C)nc(NC(=O)COc2ccc(Cl)cc2)c1	nt	-2	nt	nt
CN1C(=O)c2c(sc3c2CCCC3)NC1c1ccccc1O (stereo unspecified)	78*[fluorescence artefact?]	-10	61	19
O=C(c1cc2ncc(Br)cn2n1)N1CCN(C(=O)c2ccco2)CC1	52*	3	46	61*
Oc1c(C=Nc2cccc3cccnc23)sc2ccccc12	51*[fluorescence artefact?]	0	64	79*
CC(=O)c1cccc(NC(=O)Cc2cccs2)c1	73*[fluorescence artefact?]	9	29	84*
COc1cccc(-c2ccc(-c3noc(-c4ccccc4F)n3)c(OC)n2)c1	6	27	191	22
COc1ccc2c(Cc3c4ccccc4cc4ccccc34)cncc2c1O	nt	22	nt	nt
SMILES	ERb SRC1 inh	Smad3 FoxH1 inh	ERa coact pot	ERa coact inh
CCN(C(=O)COc1cc(=O)n(C)c2ccccc12)c1cccc(Cl)c1	4	-10	122	-8
O=S(=O)(/C=C/c1ccccc1)Oc1ccccc1	0	-2	90	-5
CCOc1ccc(Nc2cc(=O)oc3ccccc23)cc1	11	-6	256*	-5
O=C(O)[C@H]1CCCN1Cc1ccc2c(c1)OCO2	nt	-5	nt	nt
C/C(=C\c1ccc(Cl)cc1)C(C)(C)C(=O)O	nt	3	nt	nt
CC(C)(N=NC(C)(C)C(=N)N)C(=N)N	nt	2	nt	nt
COC(=O)C1=C(O)/C(=C\c2ccc(CNC(=O)C(=O)Nc3ccc(C)c(C)c3)o2)N=C1C	41	0	42	74*
CC(C)(C)c1ccc(CN2CCN([C@H](c3ccccc3)c3ccc(Cl)cc3)CC2)cc1	nt	10	nt	nt
